Giardia FBPA inh = Giardia lamblia aldolase inhibition | A8B2U2 | purified Giardia FBPA | Potency, µM (highest dose often 59.6 µM), inactives show at the top dose activity, negative = inhibition, actives largely listed as inhibitors | 290,000 compounds, 0.71% hits | AID 2451; note: potency is the fitted concentration of half-maximal effect; nearly all actives have a fitted effect of over 55% in size
Target sequence (A8B2U2 whole entry, looked up): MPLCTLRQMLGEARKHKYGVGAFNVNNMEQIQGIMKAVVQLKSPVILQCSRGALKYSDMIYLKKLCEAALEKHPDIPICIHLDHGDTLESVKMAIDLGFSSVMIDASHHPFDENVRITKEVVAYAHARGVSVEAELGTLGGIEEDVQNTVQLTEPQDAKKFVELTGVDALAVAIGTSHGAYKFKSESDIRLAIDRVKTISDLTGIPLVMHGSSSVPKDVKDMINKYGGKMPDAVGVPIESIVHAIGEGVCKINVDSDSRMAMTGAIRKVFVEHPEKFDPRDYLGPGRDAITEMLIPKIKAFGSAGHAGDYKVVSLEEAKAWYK
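Giardia FBPA (40 nM reagent) was preincubated 10 min at RT with compound (up to 57.5 uM final), then substrate plus GAPDH/TPI/NAD/arsenate coupling system with diaphorase/resazurin was added; resorufin fluorescence (525/598 nm) was read after 20 min.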
HCMV inh = human cytomegalovirus inhibition; HFF cells, HCMV-luciferase reporter, 72 h; active compounds read low; activity change, negative = inhibition, % at 57.5 µM; 410,000 compounds, 4.5% hits; in the data active = activity change below about -60%; inconclusive = no clear call, values can overlap the other calls; inactive = above about -39%
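Inhibition of viral replication was scored as loss of reporter luminescence in HFFs infected with HCMV-luciferase (MOI 1 PFU/cell) for 72 h; compounds tested at 2 doses, normalized to buffer and Salinomycin controls.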
RE007 growth inh = less growth of the S. pombe RE007 Vpr strain; S. pombe RE007 Vpr strain, BacTiter-Glo ATP luminescence, 24 h; Potency, µM (top dose mostly 92.2 µM), without a hit: at the top dose activity change, negative = less growth, hits mostly inhibitors; 360,000 compounds, 0.21% hits; AID 651644; active = well fitted falling curve with a large enough effect; inconclusive = small, poorly fitted or top-dose-only effect; inactive = no such curve, though single readings can be large or run the other way; note: potency is the fitted concentration of half-maximal effect; nearly all actives have a fitted effect of over 50% in size
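Fission yeast RE007 carrying one integrated HIV-1 vpr copy, seeded at OD 0.01 in PMG+AL medium with 23 nL pinned compound. Grown 24 h at 30 degrees; viability read by BacTiter-Glo luminescence after 5 min.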
FMDV antiviral = antivirals against foot and mouth disease virus; 410,000 compounds, 1.2% hits; Potency, µM (highest dose often 57.9 µM), inactives show at the top dose activity change, negative = inhibition, hits mostly inhibitors; AID 1159524; FMDV antiviral cell-based qHTS; calls by dose curve; tested in HEK293T cells; note: read-out not given here; potency is the fitted concentration of half-maximal effect; nearly all actives have a fitted effect of over 45% in size
Sm TGR block = S. mansoni TGR enzyme inhibition. Potency, µM (top dose mostly 114 µM), for the others: top-dose activity change, negative = inhibition, most hits filed as inhibitors. purified TGR, DTNB reduction, TNB absorbance 405 nm. AID 485364. 360,000 compounds, 3% hits. Q962Y6; note: potency is the fitted concentration of half-maximal effect; nearly all actives have a fitted effect of over 60% in size
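First, TGR (20 nM dispensed) and NADPH were mixed with compound. Second, a 15 min room-temperature incubation followed. Third, further NADPH and then DTNB were added to start the reaction. Finally, TNB absorbance was monitored kinetically.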
Tb PYK inh = inhibitors of Trypanosoma brucei pyruvate kinase. 410,000 compounds, 0.12% hits. TbPYK enzyme, Kinase-Glo Plus ATP luminescence, 45 min. AID 624173. Q57TT1. Potency, µM (doses to about 76.8 µM), without a hit: top-dose activity, negative = inhibition, actives largely listed as inhibitors; note: potency is the fitted concentration of half-maximal effect; nearly all actives have a fitted effect of over 50% in size
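ADP (130 uM final) triggers the TbPYK reaction after compound addition; incubation is 45 min at room temperature. Kinase-Glo Plus is then added and luminescence imaged. Normalized data are fitted to concentration-effect curves.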
* hit, by the source's call; ? = inconclusive; . = no result given; [ ] = another dose, or the depositor's remark. Most compounds without a hit are left out; they make up all but 7.7% or so of the library. Unless noted, calls come from the whole dose curve; as a rule, active = well fitted curve in the direction sought with a large enough effect; inconclusive = small, poorly fitted or top-dose-only effect, or another doubt; inactive = no such curve, though single readings can be large; an effect the other way counts as inactive or inconclusive. % is set by controls: 0 for no effect and ±100 for the full control effect.

SMILES	Giardia FBPA inh	HCMV inh	RE007 growth inh	FMDV antiviral	Sm TGR block	Tb PYK inh
Cn1c(=O)c2c(nc(N/N=C/c3ccncc3)n2Cc2ccccc2)n(C)c1=O	?	46	-2%	?	9%	0%
Cc1ccc(CNC(=O)c2ccc(Cn3nc(C)c(Cl)c3C)o2)cc1	2%	-14	-15%	-23%	25µM*	4%
COc1ccc2c(c1)OCC1=C2CCC2(C)C(=O)CC=C12 (centres undefined)	?	.	.	.	20µM*	.
COc1cc(/C=C/C(=O)OCC(=O)N2CCC(Cc3ccccc3)CC2)ccc1O	6%	-18	-3%	32µM*	-1%	-3%
CCOC(=O)C1C(=O)C(C(=O)OCC)C(c2cccnc2)NC1c1cccnc1 (centres undefined)	-3%	-31	-10%	-12%	25µM*	-13%
CCN(c1ccccc1)S(=O)(=O)c1nnc(NC(=O)c2ccccc2)s1	.	-22	.	31%	-5%	-4%
Cc1cccc(-n2ccnc2CN2CCN(C3CCCC3)C(CCO)C2)c1 (centres undefined)	1%	-26	-5%	-11%	?	-1%
CCOc1ccccc1NC(=O)Cn1c(=O)n(Cc2ccccc2)c(=O)c2cccnc21	.	9	.	13%	-3%	-3%
COc1ccc(CC(=O)Nc2nc(-c3ccncc3)cs2)cc1	-10%	-82*	-2%	-7%	-7%	-1%
Cc1cccc(OCC(=O)Nc2nonc2-c2ccc(Br)cc2)c1C	.	-17	.	-25%	2%	2%
CC(C)Oc1ccc(CNC(=O)c2ccc3c(c2)nc2n3CCCCC2)cc1	.	83	.	45%	-3%	-3%
Cc1ccc(N=C2NC(=O)/C(=C/c3cccnc3)S2)c(C)c1	4%	-80*	3%	?	-3%	0%
C#CCN[C@@H]1CCc2ccccc21	.	.	.	.	.	-4%
Cc1ccnc(N/C=C(\C#N)c2nc(-c3cccc(Br)c3)cs2)c1	-16%	-80*	-18%	-10%	-4%	-4%
c1ccc(N2CCN(c3ncnc4c3oc3ccccc34)CC2)cc1	0%	-29	8%	35µM*	-15%	3%
O=C(C1CCCO1)N1CCN(Cc2c(O)ccc3ccccc23)CC1 (centres undefined)	?	42	-14%	3%	0.5µM*	0%
COc1ccc(C#Cc2ccc([C@H]3[C@H](CO)N4CCCCN(S(=O)(=O)c5cn(C)cn5)C[C@@H]34)cc2)cc1	.	22	.	.	.	.
COC(=O)Cn1cc(C(=O)OC)cc(Br)c1=O	4%	-6	-14%	-5%	1%	11%
O=C(O)c1cccc(Cn2c(Cl)c(/C=N/NC(=O)c3ccccc3O)sc2=O)c1	13%	-21	3%	-14%	40µM*	-3%
COCCn1c(SCC(=O)Nc2ccc(F)cc2)nc2c(oc3ccccc32)c1=O	-1%	-21	9%	-4%	-3%	-4%
O=C(Nc1cccc(S(=O)(=O)N2CCCCCC2)c1)C1CCC1	.	-18	-2%	-5%	7%	2%
CC(=O)Oc1ccc(N2C(=O)C3C(C2=O)C2C=CC3C23CC3)cc1[N+](=O)[O-] (centres undefined)	-1%	20	12%	2%	18µM*	-5%
O=C(NCC1CCOCC1)c1cc(COc2cccc(C(F)(F)F)c2)on1	12%	-33	-20%	-26%	-21%	1%
CC(C)Cn1nc(NC(=O)c2ccco2)c2cc3ccccc3nc21	-12%	-16	3%	-17%	50µM*	5%
O=C(C1=C[C@@H](c2ccc(Br)cc2)C[C@@H](OCCCCO)O1)N1CCN(Cc2ccccc2)CC1	-19%	-94*	3%	?	20µM*	8%

Screening results from PubChem.
